Source: PubChem (National Center for Advancing Translational Sciences (NCATS))
HCV inhibitor – HCV inhibition. Huh7.5.1 HCVcc-Cre infection, luciferase reporter, 44 h. Potency, µM (top dose mostly 41.8 µM), without a hit: top-dose activity change, negative = inhibition, hits mostly inhibitors. 3.4% of 340,000 active. AID 651820; note: potency is the fitted concentration of half-maximal effect
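Compounds are dispensed onto cells plated 4 h earlier at 1,000 per well, with HCVcc-Cre virus (about 0.5 moi) added next. Following 44 h of culture, luminescent signal is measured for 15 sec after 15 min with substrate at room temperature.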
HCMV antiviral – inhibitors of human cytomegalovirus | 4.5% of 410,000 active | HFF cells, HCMV-luciferase reporter, 72 h; stronger effect = lower value | activity change, negative = inhibition, % at 57.5 µM | AID 1259415; in the data active = activity change below about -60%; inconclusive = no clear call, values can overlap the other calls; inactive = above about -39%
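Compounds were evaluated in HFFs infected with an HCMV luciferase reporter virus (MOI 1 PFU/cell). Luciferase in lysates collected 72 h post infection served as the replication measure.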
Pf growth 48h – inhibits P. falciparum growth in the first generation, 48 h | 5.9% of 310,000 active | P. falciparum luciferase growth in erythrocytes, 48 h | Potency, µM (titrated, usually from 28.7 µM), for inactives: top-dose activity change, negative = inhibition, most hits filed as inhibitors | AID 504832; note: potency is the fitted concentration of half-maximal effect
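Parasite viability was followed by luminescence of a genomically integrated firefly luciferase. Cultures held 0.1% parasitemia at 2% hematocrit (final), incubated under 5% CO2 at 37 C.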
Pf growth 96h – inhibits malaria parasite growth, 96 h; P. falciparum luciferase reporter growth, 96 h; Potency, µM (top dose mostly 28.7 µM), for the others: at the top dose activity change, negative = inhibition, actives largely listed as inhibitors; 6.9% of 320,000 active; AID 504834; note: potency is the fitted concentration of half-maximal effect
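Delayed-death screen, second-generation endpoint: infected erythrocytes, 2% hematocrit, 0.05% parasitemia final; 96 hours at 37 C, 5% CO2; luciferase detection reagent; luminescence decrease equals reduced growth.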
Active calls of the source: *; u = inconclusive; x = no result given; ! = not active in a repeat; [ ] = remark or other dose. A selection: hits, their analogues and other compounds. The true share with any hit is near 13%. Unless noted, calls come from the whole dose curve; as a rule, active = well fitted inhibition curve with a large enough effect; inconclusive = small, poorly fitted or top-dose-only effect, or another doubt; inactive = no such curve, though single readings can be large or run the other way. % is set by controls: 0 for no effect and ±100 for the full control effect.

SMILES	HCV inhibitor	HCMV antiviral	Pf growth 48h	Pf growth 96h
CC(C)[C@H]1C(=O)N2CCC[C@H]2[C@]2(O)O[C@](NC(=O)[C@@H]3C=C4c5cccc6[nH]cc(c56)C[C@H]4N(C)C3)(C(C)C)C(=O)N12	-16%[8.37 µM]	x	5.9µM*	7.4µM*
Cc1cc(NC(=O)c2csc([C@@H]3O[C@H](CO)[C@H](O)[C@H](O)[C@H]3O)n2)n(C)n1	x	7	x	x
COc1ccc(-n2c(/C=C/c3ccc(O)cc3)nc3ccccc3c2=O)cc1	u	u	u	-16%
CCN(C)C(=O)C1=CN2CCN(Cc3ccccc3C(F)(F)F)C(=O)N=C2O1	x	14	x	x
CCOC(=O)c1ccc(NC(=O)COc2ccc(S(=O)(=O)NC(C)CC)cc2)cc1 (configuration not stated)	u	-34	u	10µM*
Cc1ccc(NC(=O)c2cnn(-c3ccccc3)c2NC(=O)c2ccco2)cc1C	-4%	x	63%	12µM*
CCN(CC)C(=O)Cn1cc(SCC(=O)Nc2ccccc2C)c2ccccc21	x	-9	x	x
COC(=O)c1cn(C(=O)c2ccc(F)cc2)c2ccccc12	4%	-1	-1%	6%
CCCc1ccc2oc(C(=O)N(Cc3ccncc3)CC3CCCO3)c(C)c2c1 (configuration not stated)	u	-13	9.3µM*	18%
NC(=O)C1(N2CCCCC2)CCN(C(=O)Nc2ccc(F)cc2F)CC1	x	84	x	x
Cc1ccc(N(CC(=O)NCc2ccc(F)cc2)S(=O)(=O)c2cccs2)cc1	9%	u	x	4.7µM*
C[C@@H]1C[C@H]2[C@@H]3C[C@H](F)C4=CC(=O)C=C[C@]4(C)[C@@]3(F)[C@@H](O)C[C@]2(C)[C@@]1(O)C(=O)COC(=O)C(C)(C)C	11%[8.37 µM]	63	u	0%
COC(=O)[C@@]1(Cc2ccc(F)cc2)[C@H]2c3cc(C(=O)N(C)C)[nH]c3C[C@H]2CN1C(=O)c1ccccc1	3%	-35	13µM*	13µM*
S=C(Nc1ccc(Nc2ccccc2)cc1)Nc1ccccn1	10µM*	-95*	u	-35%[5.75 µM]
CCc1c(C)sc(NC(=O)c2cccs2)c1C#N	u	147	170%	213%
COc1ccc(CCN(C)C(=O)c2cccc(S(=O)(=O)N3CCN(c4ccc(F)cc4)CC3)c2)cc1OC	2.8µM*	u	x	x
O=c1sc2ccccc2n1COc1ccc(Cl)cc1	-19%	-23	x	21%
COc1ccc(CN2CCN(CCSc3ccc(C)cc3)CC2)c(OC)c1OC	14µM*	26	1%	13%
COC(=O)C(NC(=O)CCc1c(C)nc2c(-c3ccccc3)c(C)nn2c1C)C(C)C (configuration not stated)	x	0	x	x
CC(=O)Nc1nc(-c2ccc3c(c2)CCN3S(C)(=O)=O)cs1	-14%	15	-23%	27%
COc1ccc(CSC2=CS(=O)(=O)c3ccccc3N2)cc1	-13%	-62*	-31%[5.75 µM]	-14%
Cc1cc2cc(CNC(=S)Nc3ccc(OC(F)(F)F)cc3)ccc2[nH]1	-27%[8.37 µM]	-75*	1%	3%
Brc1ccccc1CN1CCC(N2CCCCC2)CC1	4µM*	-1	-1%	1%
COC(=O)c1c(C)sc(-c2c(-c3cccc(Cl)c3)[nH]c3c2c(=O)[nH]c(=O)n3C)c1O	x	21	x	x
CC(=O)Nc1cccc(C(=O)/C=C/c2ccc(C)cc2)c1	13µM*	-21	0%	u
SMILES	HCV inhibitor	HCMV antiviral	Pf growth 48h	Pf growth 96h
CN(C)CCCN(Cc1cc2cc3c(cc2[nH]c1=O)OCO3)C(=S)Nc1ccccc1	u	41	u	u
CCN(CC)CCN(Cc1cc2cc3c(cc2[nH]c1=O)OCO3)C(=S)NCc1ccco1	-24%	-22	-4%	6.6µM*
CCc1nc(SCC(=O)c2ccc(Cl)s2)c2oc3ccccc3c2n1	u	x	5%	5%
CCCCN(Cc1ccccc1)S(=O)(=O)c1cc(Br)cc2c1N(C(C)=O)CC2	x	9	x	x
CN(C)C(=O)N1CCN(S(=O)(=O)c2ccc3ccccc3c2)CC1	u	12	8%	10µM*
NC(=S)N=Nc1c(O)[nH]c2cc(F)c(F)cc12	-4%	-29	u	9.3µM*
CCCC(=O)Nc1nc2c(s1)CC(C(C)(C)C)CC2 (configuration not stated)	x	28	x	x
CCOc1ccc(CCNC(=O)c2cc3ccccn3n2)cc1OCC	13µM*	10	x	18%
CC1=C(/C=C/C(C)=C/C=C/C(C)=C/C(=O)O)C(C)(C)CCC1	-3%[8.37 µM]	-11	u	21%
NC(=S)N=Nc1c(O)[nH]c2c(Cl)cc(Cl)cc12	-25%	16	x	x
COc1cccc(N2CCN(C(=O)c3cccc(NC(=O)c4nsc5ccccc45)c3)CC2)c1	x	65	x	x
COc1ccc(-c2cc(C(=O)Nc3cnn(Cc4ccc(F)cc4)c3)no2)cc1OC	x	-7	x	x
CC1(C)CC(=O)CC2(C1)NCC(c1ccccc1)c1c2[nH]c2ccccc12 (configuration not stated)	4%	41	5.9µM*	10µM*
O=C(OCc1cc(=O)n2nc(-c3cccs3)sc2n1)c1ccccc1Cl	x	11	x	x
C[N+](C)(C)CCOC(=O)CBr	u	-35	8%	6%
Cc1ccc(C2=Nc3ccccc3N(C(=O)c3ccccc3)C(C)C2)cc1 (configuration not stated)	-22%	-8	u	12µM*
O=[N+]([O-])c1cc(/C=N\Nc2nc(-c3ccccc3)cs2)ccc1O	-8%	-11	12µM*	31%
Cc1cccc(NC(=O)Cn2c(=O)n(Cc3ccco3)c(=N)c3c4c(sc32)COC(C)(C)C4)c1	u	53	x	8.3µM*
CC(=O)N1CCN(Cc2nc3cc([N+](=O)[O-])ccc3n2C)CC1	5%	-28	14%	26%
COCCn1c(SCC(=O)c2ccccc2)nc2c(c1=O)SC(C)C2 (configuration not stated)	-27%	-28	-9%	10%
COc1ccc(OC)c(-c2noc(N3CCN(c4cccc(C)c4C)CC3)n2)c1	x	-7	x	x
O[C@@H]1CN(C2CCN(Cc3ccccc3)CC2)CC[C@H]1N1CCCCCC1	u	5	x	x
O=C1NC(Cc2c[nH]c3ccccc23)C(=O)N1Cc1ccc(CN2C(=O)NC(Cc3c[nH]c4ccccc34)C2=O)cc1 (configuration not stated)	-13%	-12	5.2µM*	-19%
CCOc1cc(C)c(S(=O)(=O)Nc2ccc(F)cc2)cc1C	u	-62*	x	u
COc1ccc(/C=N/Nc2nc(-c3cccc(S(=O)(=O)N4CCCC4)c3)cs2)cc1OC	10µM*	u	9.3µM*	12µM*
SMILES	HCV inhibitor	HCMV antiviral	Pf growth 48h	Pf growth 96h
CCOc1ccc(C2OC(=O)Cc3cc(OC)c(OC)cc32)cc1 (configuration not stated)	0%	75	u	1.2µM*
CCCOc1cccc(C(=O)Nc2cccc(NC(=O)c3ccc(Cl)cc3Cl)c2)c1	x	-8	x	x
CC(=O)N1CC(=O)N2[C@@H](CO)[C@@H](c3ccc(Br)cc3)[C@@H]2C1	x	-7	x	x
Brc1ccc(Oc2ccc(Br)cc2Br)c(Br)c1	-8%	49	22%	-9%
Cc1ccc(-c2csc(C(O)c3ccccc3)n2)cc1C (configuration not stated)	x	33	x	x
Cc1ccc(OCCn2c(-c3ccc(Br)cc3)nc3ccccc3c2=O)cc1C	x	20	x	x
